For 39 compounds, Percent Effect results are on record in ChEMBL document CHEMBL3988442, “University of Dundee, Small-Polar-MMV Screening Library” (2021).

For the test, the target named is T1, Arginase-2, mitochondrial (Homo sapiens) (UniProt P78540).
T1 sequence (whole entry): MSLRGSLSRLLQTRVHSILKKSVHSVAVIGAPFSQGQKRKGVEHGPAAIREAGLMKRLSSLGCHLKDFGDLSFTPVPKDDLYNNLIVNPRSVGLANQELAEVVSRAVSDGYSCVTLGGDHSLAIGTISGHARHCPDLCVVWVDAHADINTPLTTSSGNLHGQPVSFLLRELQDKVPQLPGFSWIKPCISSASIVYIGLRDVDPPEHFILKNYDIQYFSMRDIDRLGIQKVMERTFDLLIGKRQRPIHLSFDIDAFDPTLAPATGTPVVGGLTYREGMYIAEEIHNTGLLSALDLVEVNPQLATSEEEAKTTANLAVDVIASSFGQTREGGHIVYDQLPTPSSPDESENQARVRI
Description: in vitro enzyme assay to detect the production of urea directly proportional to the activity of Arginase II. More on the design: scale not given: in the data most compounds retested in dose-response had high values. The class given is functional. The following applies: 33.3 µM.
`CC(=O)N1CCCC1c1nccc(C)n1` (centres undefined): the Percent Effect stood at 3.5%. Under `CN(Cc1nccn1CC(F)(F)F)C(=O)c1cccc(C#N)c1` stands -4.73%. Under `COc1ccc(-c2noc(CNC(C)Cn3cccn3)n2)c(OC)c1` (centres undefined) stands -2.52%. As for `NCC(=O)N1CCCC(c2cncc(Nc3ncccn3)n2)C1` (centres undefined), the Percent Effect was -3.48%. Take `O=C(Cc1ccccc1)N1CCC2(CC(=O)N(c3ccsc3)C2)C1` (centres undefined): the Percent Effect was 11.2%.

In the case of `CCCSCC(=O)NS(=O)(=O)c1ccc2c(c1)OCCO2`, the Percent Effect was 3.45%.

For `O=C(NC1CC1)[C@H]1C[C@@H]2CCN(CCc3ccccc3)C[C@H]2O1`, the Percent Effect stood at 2.56%.

Regarding `OC1CCCN(Cc2c(-c3ccco3)[nH]c3ncccc23)C1` (centres undefined), the Percent Effect was -1.16%. Under `Cn1cccc1C1CCCN1C(=O)NCCCn1cccn1` (centres undefined) stands -2.08%.

Turning to `O=C(NC1(c2nnn(CCO)n2)CCCC1)c1ccccc1`, the Percent Effect is 17.7%. Under `O=C(Cc1ccccc1)N1CCC2(CC(=O)N(c3cccc(F)c3)C2)C1` (centres undefined) stands 1.74%; under `c1cncc(C2COC3(CCN(CC4CC4)CC3)C2)c1` (centres undefined), 4.58%. Under `Cc1nc(C2CCCN(C(=O)c3ccc(OCC4CC4)cc3)C2)no1` (centres undefined) stands 3.24%; under `Cc1ncsc1C(=O)NC1CCN(CCC(N)=O)CC1`, 0.356%; under `CCn1cc(N)c(C(=O)NCc2cnn(C)c2)n1`, -8.28%.

As for `O=C(NCCNc1ccc(C(F)(F)F)cn1)c1ccc(Br)cc1F`, the Percent Effect was -2.74%. As for `CCc1ccc(C(=O)N2CCCC(c3noc(CC)n3)C2)o1` (centres undefined), the figure is 0.21%; as for `CN(c1ccc(C(=O)NCCCN2CCOCC2)c(Cl)c1)S(C)(=O)=O`, -13.8%. Take `CCN1CCCC1CN(CCN(C)C)S(=O)(=O)c1ccc(C#N)cc1` (centres undefined): the Percent Effect is 0.909%. In the case of `CN(C)C(C)(C)CNC(=O)C(C)(C)c1ccccc1F`, the Percent Effect is -0.442%. Under `Cc1cccc(CCC(=O)N2CCOCC2c2c(C)n[nH]c2C)c1` (centres undefined) stands -2.73%; under `COc1ccc(NC(=O)c2ccc[nH]2)c(N2CCN(C(C)=O)CC2)n1`, 37.1%; under `CS(=O)(=O)NCC1CCCN(C(=O)Nc2ccccc2Cl)C1` (centres undefined), -5.92%. Under `O=c1cc2c(nn1CN1CCOCC1)CCC2` stands -6.87%; under `CN(C)C(CNC(=O)c1cccc(-n2cnnn2)c1)c1ccccc1Cl` (centres undefined), 3.64%.

Turning to `COc1cccc2c1ccn2CCNC(=O)C(C)C`, the Percent Effect was -1.94%. Under `CCc1ncncc1C(=O)N1CCCN(Cc2ccc(C)cc2)CC1` stands -0.36%; under `CC(NC1(CNC(=O)C(C)(C)C#N)CCOCC1)c1ccccc1` (centres undefined), -1.74%; under `COc1ccc(CN2C[C@@H]3OCCN(CC4CCCO4)[C@@H]3C2)cc1` (some centres undefined), -4.78%.

Consider `Cc1cc(C)c(CNC(=O)N2CCN(c3cnccn3)CC2)c(=O)[nH]1`, for which the Percent Effect was -1.53%. As for `Cc1nc(CN(Cc2cccs2)C2CCS(=O)(=O)C2)oc1C` (centres undefined), the figure is 2.16%; as for `CCOc1ccc(S(=O)(=O)NC(=O)CCC2CCCO2)cc1` (centres undefined), -5.21%.

Regarding `CC(C)NC(=O)N1CC[C@@H]2CN(Cc3ccccc3)S(=O)(=O)[C@@H]2CC1`, the Percent Effect stood at 0.319%. Take `CN(Cc1ccc(F)cc1)C(=O)CN1CCCC(Cn2cncn2)C1` (centres undefined): the Percent Effect was determined as 1.52%. As for `CNS(=O)(=O)c1ccc(C(=O)N2CCCC(n3cccn3)C2)cc1` (centres undefined), the figure is -4.21%. As for `Cc1ccc(F)c(-n2nnc(C(=O)O)c2-c2ccncc2)c1`, the figure is -2.37%. Under `CN(C)c1ccc(C(=O)NCC2(O)CCOCC2)cc1` stands 3.33%; under `CNS(=O)(=O)CCCN1CCCC1c1cc(C)on1` (centres undefined), -1.52%.

Consider `CCN1CC2(CC1=O)CN(Cc1cccs1)CCN(C(=O)C(C)C)C2` (centres undefined), for which the Percent Effect is -3.33%.
